Experimental data reported in PubChem BioAssay AID1159580 (chemical genetic matrix, 2015).
About 2,000 (36%) of roughly 5,500 compounds were called active. About 18% were inconclusive and are not listed. Rule as the data show it: active = normalized growth mostly below about 0.91 (no sharp cut-off); inconclusive = no clear call, values can overlap the other calls; inactive = mostly above about 0.92. The list shows a part of the results.

Test: chemical genetic growth profiling, strain panel (AID 1159580);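 also: tested at 20 µM; growth read once vehicle control cultures reached saturation at 30 °C; 1 = growth at the plate median or of vehicle wells; lower values mean less growth of the strain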
Details: S. cerevisiae deletion strains, growth OD

Measured: normalized growth

Cc1ccc(S(=O)(=O)Nc2ccc(Oc3ccc(F)cc3)cc2)cc1
active: locus YHR030C, strain SLT2, hits give low values 0.767 | locus YLR113W, strain HOG1, hits give low values 0.739 | locus YPL256C, strain CLN2, hits give low values 0.815
inactive: locus YAR019C, strain CDC15, hits give low values 0.98 | locus YBL105C, strain PKC1, hits give low values 0.977 | locus YBR135W, strain CKS1, hits give low values 0.983 | locus YBR136W, strain MEC1, hits give low values 0.985 | locus YBR160W, strain CDC28, hits give low values 0.976 | locus YDL017W, strain CDC7, hits give low values 0.985 | locus YDL028C, strain MPS1, hits give low values 0.987 | locus YDL101C, strain DUN1, hits give low values 0.982 | locus YDL108W, strain KIN28, hits give low values 0.977 | locus YDL132W, strain cdc53, hits give low values 0.974 | locus YDL214C, strain PRR2, hits give low values 0.907 | locus YDR052C, strain DBF4, hits give low values 0.979 | locus YDR054C, strain cdc34, hits give low values 0.975 | locus YDR226W, strain ADK1, hits give low values 0.983 | locus YDR477W, strain SNF1, hits give low values 0.927 | locus YER123W, strain YCK3, hits give low values 0.866 | locus YER133W, strain GLC7, hits give low values 0.93 | locus YFL009W, strain cdc4, hits give low values 0.983 | locus YFL029C, strain CAK1, hits give low values 0.977 | locus YFR003C, strain YPI1, hits give low values 0.979 | locus YFR019W, strain FAB1, hits give low values 0.95 | locus YFR028C, strain CDC14, hits give low values 0.972 | locus YGR040W, strain KSS1, hits give low values 0.915 | locus YGR052W, strain FMP48, hits give low values 0.91 | locus YGR092W, strain DBF2, hits give low values 0.839 | locus YHR079C, strain IRE1, hits give low values 0.876 | locus YHR082C, strain KSP1, hits give low values 0.895 | locus YHR205W, strain SCH9, hits give low values 0.926 | locus YIL147C, strain SLN1, hits give low values 0.992 | locus YJL095W, strain BCK1, hits give low values 0.9 | locus YJL128C, strain PBS2, hits give low values 0.946 | locus YJL157C, strain FAR1, hits give low values 0.908 | locus YJR016C, strain ILV3, hits give low values 0.981 | locus YJR066W, strain TOR1 (second series), hits give low values 0.892 | locus YJR066W, strain TOR1, hits give low values 0.968 | locus YKL048C, strain ELM1, hits give low values 0.934 | locus YKL067W, strain YNK1, hits give low values 0.905 | locus YKL101W, strain HSL1, hits give low values 0.887 | locus YKL193C, strain SDS22, hits give low values 0.978 | locus YKL203C, strain TOR2, hits give low values 0.979 | locus YLR133W, strain CKI1, hits give low values 0.916 | locus YLR403W, strain SFP1, hits give low values 0.914 | locus YML070W, strain DAK1, hits give low values 0.868 | locus YMR001C, strain CDC5, hits give low values 0.986 | locus YMR205C, strain PFK2 (second series), hits give low values 0.918 | locus YMR277W, strain FCP1, hits give low values 0.985 | locus YNL006W, strain LST8, hits give low values 0.996 | locus YNL020C, strain ARK1, hits give low values 0.898 | locus YNL161W, strain CBK1, hits give low values 0.978 | locus YNL183C, strain NPR1, hits give low values 0.836 | locus YNL207W, strain RIO2, hits give low values 0.985 | locus YNL222W, strain SSU72, hits give low values 0.969 | locus YNL307C, strain MCK1 (second series), hits give low values 0.873 | locus YOL078W, strain AVO1, hits give low values 0.978 | locus YOL136C, strain PFK27, hits give low values 0.88 | locus YOR061W, strain CKA2, hits give low values 0.898 | locus YOR119C, strain RIO1, hits give low values 0.981 | locus YOR231W, strain MKK1, hits give low values 0.849 | locus YOR329C, strain SCD5, hits give low values 0.983 | locus YPL031C, strain PHO85, hits give low values 0.913 | locus YPL153C, strain RAD53, hits give low values 0.862 | locus YPL204W, strain HRR25, hits give low values 0.896 | locus YPL209C, strain IPL1, hits give low values 0.979 | locus YPR025C, strain CCL1, hits give low values 0.984 | locus YPR106W, strain ISR1, hits give low values 0.965 | locus YPR111W, strain DBF20, hits give low values 0.953 | strain NNK1, hits give low values 0.969 | strain TSCII, hits give low values 0.98

CCn1c(=O)c2[nH]c(-c3ccccc3)nc2n(CC)c1=O
inactive: locus YAL040C, strain CLN3, hits give low values 1 | locus YCL061C, strain MRC1 (second series), hits give low values 0.997 | locus YDR363W, strain ESC2, hits give low values 1.01 | locus YER002W, strain NOP16, hits give low values 1.04 | locus YMR307W, strain GAS1, hits give low values 0.992 | locus YNL175C, strain NOP13, hits give low values 1.01 | locus YNL197C, strain WHI3, hits give low values 1.01 | locus YNL224C, strain SQS1, hits give low values 1 | locus YOR083W, strain WHI5 (second series), hits give low values 1.01 | locus YPL055C, strain LGE1, hits give low values 1 | locus YPL241C, strain CIN2, hits give low values 1.01
